Results on 14 compounds are retold here after ChEMBL document CHEMBL2218924, “A broad activity screen in support of a chemogenomic map for kinase signalling research and drug discovery” (Biochem J, 2013).

Experiment [1] concerns the target T1, cGMP-dependent protein kinase 1 (Homo sapiens) (UniProt Q13976).
T1 sequence (whole entry): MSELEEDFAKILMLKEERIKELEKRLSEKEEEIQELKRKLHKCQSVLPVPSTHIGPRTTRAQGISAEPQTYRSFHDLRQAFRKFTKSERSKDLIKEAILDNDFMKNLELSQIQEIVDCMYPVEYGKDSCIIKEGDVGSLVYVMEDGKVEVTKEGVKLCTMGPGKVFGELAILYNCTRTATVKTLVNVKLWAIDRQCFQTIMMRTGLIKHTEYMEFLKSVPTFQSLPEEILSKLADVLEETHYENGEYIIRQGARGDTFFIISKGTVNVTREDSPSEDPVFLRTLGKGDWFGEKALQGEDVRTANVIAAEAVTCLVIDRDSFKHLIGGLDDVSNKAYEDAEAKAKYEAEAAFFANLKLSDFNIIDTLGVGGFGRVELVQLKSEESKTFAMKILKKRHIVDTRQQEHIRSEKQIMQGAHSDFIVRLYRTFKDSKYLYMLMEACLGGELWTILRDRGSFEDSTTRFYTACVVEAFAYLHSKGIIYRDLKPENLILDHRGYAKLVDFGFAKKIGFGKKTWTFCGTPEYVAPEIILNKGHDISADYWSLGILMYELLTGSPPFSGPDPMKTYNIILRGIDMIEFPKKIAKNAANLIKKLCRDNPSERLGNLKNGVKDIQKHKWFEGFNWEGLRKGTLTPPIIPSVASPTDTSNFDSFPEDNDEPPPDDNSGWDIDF
The settings on record: at 1 µM.

The target in experiment [2] is T1, cGMP-dependent protein kinase 1 (Homo sapiens). Conditions: at 10 µM.
Experiment [3] shares this target. Conditions: at 1 µM. This is another data set of the same source.
For experiment [4] the target is unchanged. Conditions: at 10 µM. This is another data set of the same source.
Experiment [5] addresses T2, MAP kinase-activated protein kinase 5 (Homo sapiens) (UniProt Q8IW41).
T2 sequence (whole entry): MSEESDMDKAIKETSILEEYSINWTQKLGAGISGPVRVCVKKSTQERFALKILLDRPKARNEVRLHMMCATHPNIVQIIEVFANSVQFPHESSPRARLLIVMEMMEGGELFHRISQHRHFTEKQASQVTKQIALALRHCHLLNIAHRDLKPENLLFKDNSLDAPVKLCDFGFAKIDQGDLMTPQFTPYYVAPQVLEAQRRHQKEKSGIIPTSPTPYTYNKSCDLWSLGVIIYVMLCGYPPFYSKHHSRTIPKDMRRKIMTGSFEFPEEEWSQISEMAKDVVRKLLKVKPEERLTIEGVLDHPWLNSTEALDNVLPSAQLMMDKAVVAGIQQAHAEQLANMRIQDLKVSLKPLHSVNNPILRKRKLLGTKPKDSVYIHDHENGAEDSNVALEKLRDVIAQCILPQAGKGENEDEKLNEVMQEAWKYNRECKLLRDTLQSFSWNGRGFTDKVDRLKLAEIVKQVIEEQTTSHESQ
The settings on record: at 1 µM.

For experiment [6], the target named is T2, MAP kinase-activated protein kinase 5 (Homo sapiens). The settings on record: at 10 µM.
The target of experiment [7] is Serine/threonine-protein kinase N2 (Homo sapiens) (UniProt Q16513). The settings on record: at 1 µM.
The target is the same in experiment [8]. Conditions: at 10 µM.
Experiment [9] addresses Tyrosine-protein kinase FRK (Homo sapiens) (UniProt P42685). The settings on record: at 1 µM.
The target is the same in experiment [10]. The settings on record: at 10 µM.
For experiment [11], the target named is T3, Phosphorylase b kinase gamma catalytic chain, liver/testis isoform (Homo sapiens) (UniProt P15735).
T3 sequence (whole entry): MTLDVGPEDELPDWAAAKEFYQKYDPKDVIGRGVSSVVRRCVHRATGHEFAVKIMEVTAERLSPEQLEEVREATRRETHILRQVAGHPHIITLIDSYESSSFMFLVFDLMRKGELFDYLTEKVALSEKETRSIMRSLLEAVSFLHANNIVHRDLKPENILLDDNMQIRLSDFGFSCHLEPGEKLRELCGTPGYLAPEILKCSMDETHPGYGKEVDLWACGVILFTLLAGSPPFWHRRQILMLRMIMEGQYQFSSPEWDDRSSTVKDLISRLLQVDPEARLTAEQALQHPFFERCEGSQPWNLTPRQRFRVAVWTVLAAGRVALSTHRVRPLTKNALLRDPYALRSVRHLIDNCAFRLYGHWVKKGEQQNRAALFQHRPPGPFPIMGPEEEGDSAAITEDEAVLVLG
The settings on record: at 1 µM.

Experiment [12] deals with T3, Phosphorylase b kinase gamma catalytic chain, liver/testis isoform (Homo sapiens). Conditions: at 10 µM.
Experiment [13] has as its target Serine/threonine-protein kinase pim-1 (Homo sapiens) (UniProt P11309). Conditions: at 1 µM.
Experiment [14] has the same target. The settings on record: at 10 µM.
Experiment [15] concerns the target Serine/threonine-protein kinase pim-2 (Homo sapiens) (UniProt Q9P1W9). The settings on record: at 1 µM.
Experiment [16] concerns the target Serine/threonine-protein kinase pim-3 (Homo sapiens) (UniProt Q86V86). Conditions: at 1 µM.
Experiment [17] shares this target. The settings on record: at 10 µM.
For experiment [18], the target named is Serine/threonine-protein kinase PLK1 (Homo sapiens) (UniProt P53350). Conditions: at 1 µM.
For experiment [19] the target is unchanged. The settings on record: at 10 µM.
Experiment [20] concerns the target Serine/threonine-protein kinase pim-2 (Homo sapiens) (UniProt Q9P1W9). The settings on record: at 10 µM.

Serine/threonine-protein kinase N2 (Homo sapiens), sequence (Q16513 whole entry, looked up): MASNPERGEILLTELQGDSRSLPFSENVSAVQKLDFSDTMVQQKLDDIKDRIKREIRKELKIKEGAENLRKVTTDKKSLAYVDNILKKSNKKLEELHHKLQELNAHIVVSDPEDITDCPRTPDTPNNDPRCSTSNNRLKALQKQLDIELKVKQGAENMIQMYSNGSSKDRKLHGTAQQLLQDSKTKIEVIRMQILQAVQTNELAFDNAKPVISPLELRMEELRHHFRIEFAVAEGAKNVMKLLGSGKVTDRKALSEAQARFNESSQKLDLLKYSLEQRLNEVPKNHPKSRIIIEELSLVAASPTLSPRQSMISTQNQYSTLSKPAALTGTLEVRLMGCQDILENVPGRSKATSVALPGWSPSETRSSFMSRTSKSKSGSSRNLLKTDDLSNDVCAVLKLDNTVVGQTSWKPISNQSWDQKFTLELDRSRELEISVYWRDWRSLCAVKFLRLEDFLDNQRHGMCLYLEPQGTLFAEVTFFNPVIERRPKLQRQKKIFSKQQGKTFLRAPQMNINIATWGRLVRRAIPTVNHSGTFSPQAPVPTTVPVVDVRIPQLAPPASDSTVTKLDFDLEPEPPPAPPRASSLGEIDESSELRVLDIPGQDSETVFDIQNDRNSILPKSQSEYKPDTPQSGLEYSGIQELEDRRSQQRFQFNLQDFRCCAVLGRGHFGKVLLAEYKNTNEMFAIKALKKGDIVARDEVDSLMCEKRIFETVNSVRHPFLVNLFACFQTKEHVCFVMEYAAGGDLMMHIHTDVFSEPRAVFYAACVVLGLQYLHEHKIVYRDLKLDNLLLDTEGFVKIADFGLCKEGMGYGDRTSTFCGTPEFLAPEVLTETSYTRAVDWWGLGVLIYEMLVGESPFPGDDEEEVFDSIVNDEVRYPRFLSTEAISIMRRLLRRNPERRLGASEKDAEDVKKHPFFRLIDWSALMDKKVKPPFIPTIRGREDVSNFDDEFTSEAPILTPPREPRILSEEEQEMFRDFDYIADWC
Serine/threonine-protein kinase pim-2 (Homo sapiens), sequence (Q9P1W9 whole entry, looked up): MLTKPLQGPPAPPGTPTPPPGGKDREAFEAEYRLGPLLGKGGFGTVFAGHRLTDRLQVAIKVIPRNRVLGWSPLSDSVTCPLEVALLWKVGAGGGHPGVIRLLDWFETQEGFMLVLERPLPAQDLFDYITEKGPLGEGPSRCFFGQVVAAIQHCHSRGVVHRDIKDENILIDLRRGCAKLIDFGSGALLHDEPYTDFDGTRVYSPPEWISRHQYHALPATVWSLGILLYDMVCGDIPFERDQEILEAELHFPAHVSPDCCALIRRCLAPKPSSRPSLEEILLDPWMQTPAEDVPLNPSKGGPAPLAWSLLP
Serine/threonine-protein kinase pim-1 (Homo sapiens), sequence (P11309 whole entry, looked up): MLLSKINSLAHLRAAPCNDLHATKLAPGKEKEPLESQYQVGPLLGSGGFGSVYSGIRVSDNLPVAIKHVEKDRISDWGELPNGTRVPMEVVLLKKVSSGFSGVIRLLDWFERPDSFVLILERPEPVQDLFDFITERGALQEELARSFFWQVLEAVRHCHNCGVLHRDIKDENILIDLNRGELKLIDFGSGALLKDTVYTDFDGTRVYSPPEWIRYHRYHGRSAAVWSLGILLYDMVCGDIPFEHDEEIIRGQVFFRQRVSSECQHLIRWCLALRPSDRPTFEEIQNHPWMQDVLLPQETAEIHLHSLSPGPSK
Serine/threonine-protein kinase PLK1 (Homo sapiens), sequence (P53350 whole entry): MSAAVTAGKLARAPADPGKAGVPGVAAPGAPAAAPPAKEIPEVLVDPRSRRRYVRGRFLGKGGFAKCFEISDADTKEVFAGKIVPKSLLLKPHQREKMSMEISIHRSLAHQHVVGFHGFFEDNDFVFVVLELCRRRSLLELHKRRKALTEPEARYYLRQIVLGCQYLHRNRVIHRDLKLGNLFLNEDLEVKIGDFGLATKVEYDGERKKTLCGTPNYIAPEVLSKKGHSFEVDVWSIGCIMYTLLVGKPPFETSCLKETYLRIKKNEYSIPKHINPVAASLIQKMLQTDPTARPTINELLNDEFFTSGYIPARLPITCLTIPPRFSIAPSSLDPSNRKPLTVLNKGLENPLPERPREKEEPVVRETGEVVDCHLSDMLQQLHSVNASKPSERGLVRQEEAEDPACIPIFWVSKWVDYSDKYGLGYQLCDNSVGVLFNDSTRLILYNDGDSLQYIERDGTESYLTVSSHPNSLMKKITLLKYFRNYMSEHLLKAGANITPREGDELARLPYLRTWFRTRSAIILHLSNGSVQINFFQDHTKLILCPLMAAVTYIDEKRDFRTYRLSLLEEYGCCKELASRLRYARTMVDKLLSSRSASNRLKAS
Tyrosine-protein kinase FRK (Homo sapiens), sequence (P42685 whole entry): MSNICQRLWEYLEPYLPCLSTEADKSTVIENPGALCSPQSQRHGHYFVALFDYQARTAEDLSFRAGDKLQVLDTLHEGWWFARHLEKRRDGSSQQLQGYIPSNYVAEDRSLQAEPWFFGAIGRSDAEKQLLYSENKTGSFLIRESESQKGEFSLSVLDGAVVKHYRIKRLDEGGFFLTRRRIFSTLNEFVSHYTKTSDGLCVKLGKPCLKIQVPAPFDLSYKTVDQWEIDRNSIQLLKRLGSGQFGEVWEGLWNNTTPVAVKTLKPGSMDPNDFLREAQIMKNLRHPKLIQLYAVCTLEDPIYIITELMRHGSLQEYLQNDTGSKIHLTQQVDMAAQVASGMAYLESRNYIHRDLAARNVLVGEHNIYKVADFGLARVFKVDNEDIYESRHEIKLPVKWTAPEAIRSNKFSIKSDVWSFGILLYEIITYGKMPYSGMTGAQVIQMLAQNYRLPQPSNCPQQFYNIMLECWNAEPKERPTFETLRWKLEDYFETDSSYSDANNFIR

Regarding `COc1cc2nccc(Oc3ccc(NC(=S)NC(=O)c4ccccc4C)cc3)c2cc1OC`, the residual activity in experiment [1] is 97%; in experiment [2] it was 97%; in [3] it was 69%; in [4], 66%; in experiment [5] it was 70%; in experiment [6] it was 79%. Besides, the residual activity came to 90% in experiment [7]; 88% in [8]; 6% in experiment [9]; 1% in experiment [10]; 61% in experiment [11]; 45% in [12]. Also, the residual activity in experiment [13] came to 102%; in [14], 99%; in [15], 97%; in [16] it was 89%; in experiment [17] it was 87%; in [18], 83%. Besides, the residual activity in experiment [19] was found to be 65%.
`O=C1NC(=O)C(c2c[nH]c3ccccc23)=C1c1c[nH]c2ccccc12`: the residual activity in experiment [2] amounted to 43%; in experiment [3] it was 83%; in [4], 28%; in experiment [5] it was 98%; in [6], 48%; in [7] it was 81%. For the same compound, the residual activity in [8] was 37%; in [9] it was 80%; in [10] it was 41%; in experiment [13] it was 12%; in [14] it was 0%; in experiment [15], 23%. Besides, the residual activity worked out at 8% in experiment [20] and 73% in [17].
`O=C1C(Cl)=C(N2C(=O)CCC2=O)C(=O)c2ccccc21`: the residual activity in experiment [1] turned out to be 95%; in experiment [2] it was 96%; in experiment [3] it was 101%; in [4], 88%; in [6], 98%; in [7], 86%. The residual activity in [8] is 79%; in experiment [9], 88%; in experiment [10] it was 96%; in [13] it was 84%; in experiment [14], 82%; in [15], 131%. Further, the residual activity in experiment [20] was 99%; in [16], 84%; in experiment [17] it was 84%; in experiment [18], 74%; in experiment [19], 85%.
For `O=S(=O)(c1cccc2cnccc12)N1CCCNCC1`, the residual activity in experiment [1] came out at 57%; in experiment [2] it was 17%; in [3] it was 68%; in [4], 15%; in experiment [7] it was 56%; in experiment [8] it was 10%. Moreover, the residual activity in [15] was determined as 138%.
In the case of `Cc1cc(C)c(/C=C2\C(=O)Nc3ccccc32)[nH]1`, the residual activity in [1] was 104%; in experiment [2] it was 103%; in [4], 78%; in experiment [5], 78%; in experiment [16], 100%; in experiment [17], 101%. For the same compound, in [19], the residual activity turned out to be 76%.
Regarding `CC(C)c1nn(-c2c(Cl)cccc2Cl)c2nc(Cc3ccc(OCCO)cc3)[nH]c(=O)c12`, the residual activity in experiment [1] was found to be 103%; in experiment [2], 102%; in experiment [3], 91%; in experiment [4], 48%; in experiment [6], 73%; in experiment [7], 89%. Besides, the residual activity amounted to 91% in [8]; 72% in [9]; 35% in experiment [10]; 93% in experiment [12]; 104% in experiment [13]; 82% in [14]. Also, the residual activity in experiment [15] came to 131%; in experiment [20], 103%; in experiment [16], 93%; in [17], 92%; in experiment [18] it was 83%; in experiment [19] it was 81%.
As to `CSc1nc(-c2ccc(F)cc2)c(-c2ccnc(NC(C)c3ccccc3)c2)[nH]1` (stereo not given), the residual activity came to 85% in experiment [1]; 86% in experiment [2]; 84% in [4]; 94% in experiment [8]; 90% in experiment [9]; 94% in experiment [10]. Moreover, the figures for the residual activity in experiment [13] and in [14] were 85% and 53%, respectively.
`NC(=O)Nc1sc(-c2ccc(F)cc2)cc1C(N)=O`: the residual activity in experiment [1] came to 87%; in experiment [2], 73%; in [3], 84%; in experiment [4], 43%; in experiment [5], 96%; in experiment [6], 58%. The residual activity in experiment [7] was 82%; in experiment [8], 27%; in [9] it was 63%; in [10], 19%; in [11], 105%; in experiment [12] it was 69%. Further, the residual activity amounted to 95% in [13], 43% in experiment [14], 93% in [15] and 60% in experiment [20].
Consider `Nc1ncnc2[nH]nc(Nc3ccc(F)cc3)c12`, for which the residual activity in experiment [1] worked out at 100%; in experiment [2], 79%; in experiment [3] it was 95%; in [4] it was 79%; in experiment [5], 109%; in [6], 91%. Also, the residual activity in experiment [7] is 107%; in experiment [8], 80%; in [10], 38%; in [11], 102%; in [12] it was 99%; in experiment [13], 115%. Moreover, the residual activity in experiment [14] is 53%; in [15], 133%; in [20] it was 99%; in experiment [17], 69%; in [19] it was 77%.
In the case of `Oc1cccc(-c2nc(N3CCOCC3)c3oc4ncccc4c3n2)c1`, the residual activity in experiment [1] was found to be 120%; in experiment [4], 90%; in [5], 98%; in experiment [13] it was 88%; in [14], 86%; in [16], 98%. Besides, in [17], the residual activity turned out to be 98%.
Take `COc1ccc(-c2cnc3c(-c4ccsc4)cnn3c2)cc1`: the residual activity in experiment [1] is 88%; in [2], 90%; in experiment [3], 99%; in [4] it was 99%; in [5], 93%; in experiment [6], 84%. Also, the residual activity was determined as 95% in [7]; 130% in experiment [8]; 76% in experiment [13]; 70% in experiment [14]; 95% in experiment [18]; 71% in [19].
Turning to `O=c1cc(N2CCOCC2)oc2c1ccc1ccccc12`, the residual activity is 91% in experiment [3]; 99% in experiment [4]; 28% in [5]; 42% in experiment [6]; 101% in experiment [7]; 98% in experiment [8]. Further, the residual activity in experiment [10] came out at 90%; in experiment [11], 90%; in experiment [12], 89%; in [13], 55%; in experiment [14], 13%; in [15] it was 87%. The residual activity was 45% in experiment [20]; 92% in experiment [16]; 55% in experiment [17]; 56% in experiment [18]; 11% in experiment [19].
On to `O=C1Nc2ccccc2/C1=C\c1c(Cl)[nH]c2ccccc12`, for which the residual activity was found to be 84% in [2]; 72% in experiment [4]; 83% in experiment [9]; 73% in [10]; 87% in experiment [11]; 87% in experiment [12]. In addition, the residual activity in experiment [14] amounted to 26%; in experiment [15] it was 73%; in [20], 16%; in experiment [18], 86%; in experiment [19] it was 75%.
Regarding `O=C1Cc2c([nH]c3ccc(Br)cc23)-c2ccccc2N1`, the residual activity in [1] amounted to 98%; in experiment [2], 97%; in experiment [3], 83%; in experiment [4] it was 74%; in [5], 97%; in [6] it was 70%. The residual activity in experiment [7] was found to be 60%; in [8], 26%; in experiment [9], 68%; in experiment [10], 40%; in experiment [11], 120%; in [12] it was 89%. For the same compound, the residual activity was 75% in [13]; 56% in experiment [14]; 100% in experiment [15]; 79% in experiment [20]; 83% in [16]; 79% in experiment [17]. Also, the residual activity in experiment [18] is 76%; in experiment [19], 75%.
